Results on nine compounds are retold here after PubChem BioAssay (NCATS).

Where “and” joins values, the source holds several entries; their conditions need not be identical. Equal values may be shown once. Results filed as inconclusive are left out. Calls of active or inactive are those of the source. Unless noted, the call rests on the fitted dose curve; in most records, active means well fitted curve in the direction sought with a large enough effect; inconclusive means small, poorly fitted or top-dose-only effect, or another doubt; inactive means no such curve, though single readings can be large; an effect the other way counts as inactive or inconclusive.

The nature of test [1]: Cell Viability - BJ (AID 421; calls by dose curve;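 further: potency means the concentration at half of the fitted maximal effect; cells exposed to compound for 40 hours at 37 °C before readout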). Particulars: BJ fibroblast viability, qHTS. A digest of the protocol:
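Quantitative HTS: ATP depletion in BJ cells after 40 hr compound exposure in complete culture medium, detected with CellTiter-Glo; AC50 from standard Hill fits.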

Test [2] addresses Mitogen-activated protein kinase 10 (Mus musculus) (UniProt Q61831). The experiment in a line: JNK3 AlphaScreen Assay (AID 530; active means well fitted curve in either direction with a large enough effect, not every such curve was filed as active;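 further: kinase came from lysate of stimulated human HepG2 cells; signal reports phosphorylation of biotinylated GST-cJun 1-79 at Ser73 with 10 µM ATP; on the % scale 0 is the no-effect control and ±100 the full control effect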). Particulars: JNK3 lysate, c-Jun phosphorylation; series mostly up to 11.4 µM. Put shortly:
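qHTS titrations with 15 min compound pre-incubation before adding ATP (10 uM final). Read-out: AlphaScreen of Ser73-phosphorylated biotin-GST-cJun using HepG2 lysate JNK3 activated by IL-1β and TNFα.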
(In Alpha technology, singlet oxygen from a donor bead excites a nearby acceptor bead.)

A short description of test [3]: Cell Viability - LYMP2-001 (AID 921). Further: nearly all actives have a fitted effect of over 70% in size. Further: potency means the concentration at half of the fitted maximal effect. Particulars: LYMP2-001 lymphoblastoid cell viability; series mostly up to 92.2 µM. A digest of the protocol:
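Human lymphoblastoid cells (Coriell), 2500 per well, were preincubated 5 hr at 37 C, then exposed to compounds in complete medium for 24 hr at 37 C. Cellular ATP was read by CellTiter-Glo luminescence; AC50 from Hill fits of concentration-response data.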

A short description of test [4]: MultiTox-Fluor Cytotoxicity Assay - LYMP1-001 - Live Cells (AID 947).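 Further: 0% = DMSO only and full inhibition = tetraoctylammonium bromide control.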 The conditions noted are these: LYMP1-001 lymphoblastoid cells, live-cell protease fluorescence viability; series mostly up to 92.2 µM.
A short description of test [5]: Cell Viability - LYMP2-019 (AID 973).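 Further: 0% = DMSO alone and full effect = 92 µM tetraoctylammonium bromide; nearly all actives have a fitted effect of over 55% in size.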 Particulars: LYMP2-019 lymphoblastoid cell line viability; series mostly up to 92.2 µM. A digest of the protocol: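 Cytotoxicity is scored as a concentration-dependent drop in cellular ATP after cells (2500/well) receive compound for 24 hr at 37 C. Tetraoctylammonium bromide serves as positive control.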
The nature of test [6]: Cell Viability - LYMP2-007 (AID 979).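 Further: cells exposed to compound for 24 h before reading; 0% = DMSO only and the negative end = 92 µM tetraoctylammonium bromide; nearly all actives have a fitted effect of over 60% in size.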 The conditions noted are these: LYMP2-007 lymphoblastoid cell viability; series mostly up to 92.2 µM. Put shortly:
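Cells are seeded at 2500 per well and rested 5 hr. Compounds are then added over a concentration series for 24 hr at 37 C. CellTiter-Glo is added for 30 min at room temperature before luminescence reading.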

Test [7] can be described thus: Cell Viability - LYMP2-022 (AID 987).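 Further: 0% = DMSO alone and full effect = tetraoctylammonium bromide at 92 µM; nearly all actives have a fitted effect of over 55% in size.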 Particulars: LYMP2-022 lymphoblastoid cell viability; series mostly up to 92.2 µM. A digest of the protocol: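 Cells were seeded at 2500 per well, rested 5 hr at 37 C, and treated with titrated compounds for 24 hr at 37 C. Cellular ATP was then quantified by luciferase luminescence, and AC50 values were derived from Hill-modelled concentration-response curves.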

In test [8] the target is Bile acid receptor (Homo sapiens) (UniProt Q96RI1). The experiment in a line: qHTS assay for small molecule antagonists of farnesoid X receptor signaling (AID 588526; calls by dose curve; further: on the % scale 0 is the no-effect control and ±100 the full control effect). The conditions noted are these: HEK293T FXR-UAS-bla, beta-lactamase ratio, antagonist mode; series mostly up to 76.7 µM. A digest of the protocol: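 Beta-lactamase reporter antagonist mode: HEK293T FXR-UAS-bla cells, titrated compound, CDCA stimulation, 16 h 37 C, CCF4 dye 2 h RT. Data normalized to CDCA 50 uM and DMSO; Hill-fit IC50.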
Chain of Bile acid receptor (Homo sapiens) (Q96RI1 whole entry, looked up): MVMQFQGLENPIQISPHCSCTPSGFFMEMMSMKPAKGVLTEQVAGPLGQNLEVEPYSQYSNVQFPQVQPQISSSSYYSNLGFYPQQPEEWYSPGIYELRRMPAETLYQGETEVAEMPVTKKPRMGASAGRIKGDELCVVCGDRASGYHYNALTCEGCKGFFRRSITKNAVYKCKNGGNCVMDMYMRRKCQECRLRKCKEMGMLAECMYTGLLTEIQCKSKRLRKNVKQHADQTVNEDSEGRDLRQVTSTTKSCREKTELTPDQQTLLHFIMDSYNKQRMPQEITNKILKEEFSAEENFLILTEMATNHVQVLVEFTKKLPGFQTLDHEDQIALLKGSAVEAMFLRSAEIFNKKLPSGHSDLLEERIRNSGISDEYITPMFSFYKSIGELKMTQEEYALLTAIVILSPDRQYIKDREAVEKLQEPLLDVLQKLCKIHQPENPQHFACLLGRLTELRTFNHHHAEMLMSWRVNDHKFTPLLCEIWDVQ
For orientation: Quantitative high-throughput screening tests each substance at several concentrations.

Test [9] concerns the target Glucocorticoid receptor (Homo sapiens) (UniProt P04150). Nature of the test: qHTS assay for small molecule agonists of glucocorticoid receptor signaling (AID 588532; active means well fitted curve in the direction sought with a large enough effect in the signal ratio, with a control signal flat; the % refers to the signal ratio;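 further: 100% = dexamethasone at 0.1 µM and 0% = DMSO only wells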). The conditions noted are these: HeLa MMTV-bla, beta-lactamase ratio, agonist, 18 h; stronger effect = higher value; percent of dexamethasone control, DMSO zero. Put shortly: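 Quantitative HTS using CellSensor MMTV-bla HeLa cells in charcoal/dextran-treated serum; compounds tested up to 92 uM. After 18 h at 37 C, CCF4 dye reported reporter induction.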

A short description of test [10]: qHTS assay for small molecule antagonists of peroxisome proliferator-activated receptor delta signaling (AID 588535).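 Further: cells co-treated with a PPAR-delta agonist as stimulator during compound exposure.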 The conditions noted are these: HEK293T PPARd-UAS-bla, beta-lactamase FRET ratio, 18 h; 460 nm channel. A digest of the protocol:
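Titrations were run on PPAR-delta-UAS-bla HEK293T cells in charcoal/dextran-stripped serum, incubated 18 h at 37 C. CCF4 fluorescence (460/530 nm) after 2 h RT; Hill equation yields IC50 and maximal response.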

The target of test [11] is Thyroid hormone receptor beta (Homo sapiens) (UniProt P10828). The experiment in a line: qHTS assay for small molecule antagonists of thyroid hormone receptor beta signaling (AID 588547; active means well fitted inhibition curve with a large enough effect in the signal ratio, with a control signal flat, not every such curve was filed as active; the % refers to the signal ratio;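 further: cells stimulated with 0.4 nM T3 agonist during compound exposure; on the % scale 0 is the no-effect control and ±100 the full control effect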). Particulars: TR-UAS-bla HEK293, beta-lactamase ratio, antagonist mode, 18 h. Put shortly: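 Inhibition of T3-driven (0.4nM final) beta-lactamase reporter activity was measured over 0.59 nM to 92 uM compound after 18 h at 37 C. The cells were GripTite HEK293 TR-UAS-bla in charcoal/dextran-stripped serum, with CCF4 ratio read-out and IC50 from Hill fits.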
Chain of Thyroid hormone receptor beta (Homo sapiens) (P10828 whole entry, looked up): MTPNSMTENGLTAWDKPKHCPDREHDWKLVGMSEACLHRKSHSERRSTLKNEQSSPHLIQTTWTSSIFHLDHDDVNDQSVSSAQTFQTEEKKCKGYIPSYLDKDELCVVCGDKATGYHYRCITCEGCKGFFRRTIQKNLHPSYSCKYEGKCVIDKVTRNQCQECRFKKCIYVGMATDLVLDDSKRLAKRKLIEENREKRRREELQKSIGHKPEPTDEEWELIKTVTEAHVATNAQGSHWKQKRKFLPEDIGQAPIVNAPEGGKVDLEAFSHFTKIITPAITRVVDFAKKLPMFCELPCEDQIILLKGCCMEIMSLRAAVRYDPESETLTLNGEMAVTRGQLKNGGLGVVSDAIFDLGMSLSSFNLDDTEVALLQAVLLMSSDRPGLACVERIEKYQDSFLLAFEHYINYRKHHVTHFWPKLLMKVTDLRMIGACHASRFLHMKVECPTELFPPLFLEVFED

Test [12] concerns the target Voltage-gated inwardly rectifying potassium channel KCNH2 (Homo sapiens) (UniProt Q12809). Nature of the test: qHTS Assay for Small Molecule Inhibitors of the Human hERG Channel Activity (AID 588834).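 Further: top concentration of the series differs between compounds; on the % scale 0 is the no-effect control and ±100 the full control effect; lower thallium flux fluorescence means stronger hERG block; nearly all actives have a fitted effect of over 50% in size.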 Particulars: U2OS BacMam hERG, FluxOR thallium flux fluorescence; series mostly up to 92.2 µM. Put shortly:
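In hERG-transduced U2OS cells, dye-loaded for 1 hr at room temperature in dark, test compounds incubated 10 min at 37 °C before thallium stimulation. AC50 values derived by Hill modelling of concentration-response.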

Test [13] can be described thus: Cell Viability - SK-N-SH (AID 435; calls by dose curve;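 further: potency means the concentration at half of the fitted maximal effect; compound exposure lasted 40 h at 37 °C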). Particulars: SK-N-SH neuroblastoma cell viability qHTS. Put shortly:
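SK-N-SH human neuroblastoma cells (1500/well) were exposed to compounds in complete medium for 40 h at 37 °C, and intracellular ATP was then measured by CellTiter-Glo luminescence. AC50 was taken from Hill fits, normalized to DMSO and 100 uM tamoxifen.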

The nature of test [14]: MultiTox-Fluor Cytotoxicity Assay - LYMP1-002 - Live Cells (AID 955).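 Further: cells exposed to compound for 16 hours; on the % scale 0 is the no-effect control and ±100 the full control effect.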 The conditions noted are these: LYMP1-002 lymphoblastoid live-cell protease fluorescence viability; series mostly up to 46.1 µM. Put shortly: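 Cells were seeded at 2500 per well and incubated 5 hr. Compounds were then added for 16 hr at 37 C, followed by MultiTox-Fluor reagent for 60 min at room temperature and fluorescence reading of viable-cell protease signal.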

Test [15] can be described thus: Cell Viability - LYMP1-003 - Assay at 40 hr (AID 964). Further: on the % scale 0 is the no-effect control and ±100 the full control effect; nearly all actives have a fitted effect of over 60% in size. Particulars: LYMP1-003 lymphoblastoid viability; series mostly up to 92.2 µM. Put shortly: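 Luminescent ATP signal (CellTiter-Glo) served as the viability read-out after 40 hr compound treatment of human lymphoblastoid LYMP1-003 cells at 37 C. Decreases in ATP were fitted with the Hill equation to give AC50.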

A short description of test [16]: Cell Viability - LYMP2-018 (AID 985).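 Further: compound exposure lasted 24 hr at 37 °C; plate controls were DMSO only for no effect and tetraoctylammonium bromide at 92 µM for full effect; nearly all actives have a fitted effect of over 50% in size.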 Particulars: LYMP2-018 lymphoblastoid cells, viability (qHTS); series mostly up to 92.2 µM. Put shortly: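 Seed 2500 lymphoblastoid cells per well, incubate 5 hr at 37 C, add compound and incubate 24 hr at 37 C, add CellTiter-Glo, wait 30 min at room temperature, then read luminescence.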
Test [17] addresses Glucocorticoid receptor (Homo sapiens) (UniProt P04150). Nature of the test: qHTS assay for small molecule antagonists of glucocorticoid receptor signaling (AID 588533; active means well fitted inhibition curve with a large enough effect in the signal ratio, with a control signal flat, not every such curve was filed as active; the % refers to the signal ratio). The conditions noted are these: HeLa MMTV-bla, GRE beta-lactamase ratio, antagonist mode, 18 h; series mostly up to 76.8 µM. Put shortly:
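Antagonist-mode qHTS: compound titrations added to GRE-bla HeLa cells, then dexamethasone 2 nM final; 18 h, 37 C. CCF4 FRET fluorescence normalized to dexamethasone and DMSO; IC50 from Hill fit.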

Test [18] deals with Peroxisome proliferator-activated receptor gamma (Homo sapiens) (UniProt P37231). Nature of the test: qHTS assay for small molecule antagonists of peroxisome proliferator-activated receptor gamma signaling (AID 588537; active means well fitted inhibition curve with a large enough effect in the signal ratio, with a control signal flat, not every such curve was filed as active; the % refers to the signal ratio;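 further: reporter cells co-stimulated with 50 nM rosiglitazone agonist during compound treatment; % of control where 0% means no effect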). Particulars: HEK293 PPARg-UAS-bla, beta-lactamase ratio, antagonist mode; series mostly up to 76.8 µM. A digest of the protocol: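 Antagonist-mode β-lactamase reporter screen run as a titration series. HEK293 PPARγ-UAS-bla cells are stimulated with rosiglitazone (50 nM final) for 16 h, then CCF4 is read at 460/530 nm. Data are scaled between DMSO and rosiglitazone and fitted to the Hill equation.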
Chain of Peroxisome proliferator-activated receptor gamma (Homo sapiens) (P37231 whole entry, looked up): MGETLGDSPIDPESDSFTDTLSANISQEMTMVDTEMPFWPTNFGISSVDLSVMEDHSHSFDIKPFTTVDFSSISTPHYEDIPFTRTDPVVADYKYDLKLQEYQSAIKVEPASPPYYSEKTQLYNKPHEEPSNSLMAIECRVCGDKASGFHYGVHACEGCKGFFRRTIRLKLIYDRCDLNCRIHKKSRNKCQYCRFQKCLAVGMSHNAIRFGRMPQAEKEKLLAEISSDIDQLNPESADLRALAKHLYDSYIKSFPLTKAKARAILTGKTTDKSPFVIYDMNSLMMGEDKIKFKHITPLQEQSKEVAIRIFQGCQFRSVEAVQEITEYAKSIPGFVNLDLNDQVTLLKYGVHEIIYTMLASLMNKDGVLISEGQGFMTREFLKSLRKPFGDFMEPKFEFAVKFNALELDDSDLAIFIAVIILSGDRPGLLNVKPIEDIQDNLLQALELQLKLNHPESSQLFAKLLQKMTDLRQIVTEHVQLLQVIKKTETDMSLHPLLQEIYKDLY

Test [19] is described as follows: Cell Viability - LYMP2-025 (AID 976).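 Further: plate controls were DMSO only for no effect and tetraoctylammonium bromide control for full effect.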 The conditions noted are these: LYMP2-025 lymphoblastoid cell viability; series mostly up to 92.2 µM. Put shortly:
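Acute cytotoxicity is scored as a concentration-dependent fall in intracellular ATP, measured by luciferase luminescence, in human lymphoblastoid LYMP2-025 cells exposed to compound for 24 hours at 37 C. AC50 values come from standard Hill fits.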

A short description of test [20]: Cell Viability - LYMP2-023 (AID 975).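 Further: cellular ATP measured by luciferase luminescence as viability proxy; plate controls were DMSO only for no effect and 92 µM tetraoctylammonium bromide control for full effect; nearly all actives have a fitted effect of over 55% in size.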 Particulars: LYMP2-023 lymphoblastoid cell viability; series mostly up to 92.2 µM. Put shortly: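 Steps: seed 2500 human lymphoblastoid cells per well, incubate 5 hr at 37 C, add compound for 24 hr at 37 C, add CellTiter-Glo, hold 30 min at room temperature, read luminescence. AC50 derived by Hill modelling.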

Chain of Voltage-gated inwardly rectifying potassium channel KCNH2 (Homo sapiens) (Q12809 whole entry, looked up): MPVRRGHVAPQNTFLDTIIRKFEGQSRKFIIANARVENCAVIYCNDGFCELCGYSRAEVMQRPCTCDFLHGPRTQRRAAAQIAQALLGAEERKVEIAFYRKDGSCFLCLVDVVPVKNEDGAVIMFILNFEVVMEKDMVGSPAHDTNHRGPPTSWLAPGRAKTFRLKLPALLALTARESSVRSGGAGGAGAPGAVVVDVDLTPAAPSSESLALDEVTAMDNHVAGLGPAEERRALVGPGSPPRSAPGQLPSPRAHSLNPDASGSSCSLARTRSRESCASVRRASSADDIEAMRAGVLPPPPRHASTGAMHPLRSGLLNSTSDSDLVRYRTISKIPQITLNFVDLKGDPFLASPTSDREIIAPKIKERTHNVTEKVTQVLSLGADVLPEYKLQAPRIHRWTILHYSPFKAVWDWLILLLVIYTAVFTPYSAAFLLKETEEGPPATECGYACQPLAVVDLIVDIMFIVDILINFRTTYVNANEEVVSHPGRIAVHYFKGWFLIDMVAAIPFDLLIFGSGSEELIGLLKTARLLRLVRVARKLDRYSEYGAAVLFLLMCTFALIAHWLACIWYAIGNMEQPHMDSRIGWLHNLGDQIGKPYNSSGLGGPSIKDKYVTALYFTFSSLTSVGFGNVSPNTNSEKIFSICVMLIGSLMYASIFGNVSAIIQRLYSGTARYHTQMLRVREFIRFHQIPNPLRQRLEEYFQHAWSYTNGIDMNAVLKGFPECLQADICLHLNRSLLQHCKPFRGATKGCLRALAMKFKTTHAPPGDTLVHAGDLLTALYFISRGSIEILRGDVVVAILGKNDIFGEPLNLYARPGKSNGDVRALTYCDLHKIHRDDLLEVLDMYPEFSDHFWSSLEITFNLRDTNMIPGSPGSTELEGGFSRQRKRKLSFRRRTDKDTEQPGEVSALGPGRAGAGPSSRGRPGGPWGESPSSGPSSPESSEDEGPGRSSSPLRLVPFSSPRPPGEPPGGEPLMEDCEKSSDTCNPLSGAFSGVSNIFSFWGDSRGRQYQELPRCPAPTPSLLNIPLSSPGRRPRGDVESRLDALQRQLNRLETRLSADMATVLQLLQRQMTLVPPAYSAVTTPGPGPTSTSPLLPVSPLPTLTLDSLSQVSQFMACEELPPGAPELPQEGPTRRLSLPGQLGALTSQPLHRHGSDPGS
Chain of Glucocorticoid receptor (Homo sapiens) (P04150 whole entry, looked up): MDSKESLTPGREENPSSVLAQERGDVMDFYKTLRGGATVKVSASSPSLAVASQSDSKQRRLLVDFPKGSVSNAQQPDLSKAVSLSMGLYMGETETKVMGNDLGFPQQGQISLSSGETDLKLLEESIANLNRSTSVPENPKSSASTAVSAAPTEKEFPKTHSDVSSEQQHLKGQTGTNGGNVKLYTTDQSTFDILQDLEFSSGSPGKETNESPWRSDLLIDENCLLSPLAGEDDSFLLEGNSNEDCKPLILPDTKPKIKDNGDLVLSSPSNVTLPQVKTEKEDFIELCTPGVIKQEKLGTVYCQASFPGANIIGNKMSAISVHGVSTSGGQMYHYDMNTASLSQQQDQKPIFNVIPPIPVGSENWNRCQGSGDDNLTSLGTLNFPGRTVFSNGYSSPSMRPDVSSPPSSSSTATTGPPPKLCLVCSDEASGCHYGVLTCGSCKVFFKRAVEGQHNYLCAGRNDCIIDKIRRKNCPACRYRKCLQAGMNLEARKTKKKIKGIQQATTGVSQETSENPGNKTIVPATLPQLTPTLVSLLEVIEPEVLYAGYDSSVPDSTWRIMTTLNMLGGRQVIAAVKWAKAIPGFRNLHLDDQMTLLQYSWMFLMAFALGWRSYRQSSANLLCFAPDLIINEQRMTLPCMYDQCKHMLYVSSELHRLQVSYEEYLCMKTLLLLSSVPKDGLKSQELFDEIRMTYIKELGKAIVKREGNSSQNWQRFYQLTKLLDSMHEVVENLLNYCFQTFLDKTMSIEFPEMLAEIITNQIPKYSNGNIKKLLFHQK

Regarding `CCCCC(CC)COCCCN` (stereo unspecified), the Potency in [1] is > 92 µM (inactive). The Potency entry in [2], in test [3], in test [4], in [5], in test [6] and in [7] was “inactive” in each case. Besides, the Potency entry in [8] and in [12] was “inactive” in each case. Besides, in test [9], the activation is -4.42% (inactive). In test [10], the max response was found to be 8.44%. Also, the activity change % (negative = inhibition) in test [11] is 3.53% (inactive).
`c1ccc(COCc2ccccc2)cc1`: the Potency in [1] and in test [13] was > 92 µM (inactive) throughout. For the same compound, the Potency entry in [3], in test [15], in [16], in [7], in [8] and in test [17] was “inactive” each time. Further, the Potency result in [18] and in test [12] was “inactive” each time. In addition, the outcome in test [14] was inactive. The activity change % (negative = inhibition) in test [11] is -18.1% (inactive).
As to `O=[N+]([O-])c1ccc(F)cc1F`, the Potency in test [1] was > 92 µM (inactive); in test [3], 50.1 µM (active). Besides, the Potency entry in [2], in test [4] and in [16] was “inactive” throughout. Moreover, the max response in test [10] was 10.2%.
Take `OCC(CO)(CBr)CBr`: the Potency in test [1] is > 92 µM (inactive). The Potency entry in test [2], in test [4], in test [15], in test [19], in test [16] and in test [7] was “inactive” in each case. The Potency entry in test [8], in test [17], in [18] and in test [12] was “inactive” throughout. Also, in test [10], the max response is 0.13% and -4.24%. The activity change % (negative = inhibition) in test [11] is -10.9% (inactive) and 7.42% (inactive).
With `O=[N+]([O-])c1cccc(I)c1`, the Potency in [1] and in test [13] was > 92 µM (inactive) each time. Besides, the Potency result in test [4], in [15], in test [5], in test [19], in [6] and in test [7] was “inactive” in each case. Moreover, the Potency result in test [17] is “inactive”. In addition, the activation in [9] is -12.6% (inactive). Also, the max response in test [10] was 12.5%. Further, the activity change % (negative = inhibition) in [11] was -8.55% (inactive).
Take `c1ccncc1`: the Potency in test [1] and in test [13] was > 92 µM (inactive) throughout. Further, the Potency result in test [3], in test [4], in [5], in test [20], in test [19] and in test [16] was “inactive” throughout. The Potency result in test [18] was “inactive”. Further, the activity change % (negative = inhibition) in test [11] was -8.3% (inactive).
As to `COc1ccc(C(=O)Nc2ccccc2)cc1[N+](=O)[O-]`, the Potency in test [1] is > 92 µM (inactive). In addition, the Potency result in test [2], in [3], in [4], in test [5], in test [20] and in test [19] was “inactive” in each case. The Potency entry in test [6], in test [16], in test [8], in test [17], in test [18] and in [12] was “inactive” each time. Moreover, the result in test [14] was inactive.
With `CCCCCCc1ccc(-c2ccc(C#N)cc2)cc1`, the Potency in [1] and in test [13] was > 92 µM (inactive) throughout. In [14], the compound was called inactive. Also, the Potency result in [15], in [5], in test [20], in test [19] and in test [16] was “inactive” throughout. In addition, in [9], the activation was -6.81% (inactive). The max response in [10] amounted to 11%. Also, the activity change % (negative = inhibition) in test [11] is 6.73% (inactive).
Turning to `CC(C)S`, the Potency in test [1] and in test [13] was > 92 µM (inactive) in each case. In addition, the Potency result in [3], in test [15], in [5], in [16], in test [7] and in test [17] was “inactive” each time. Further, in [18], the Potency entry was “inactive”. Further, the activation in test [9] was 2.41% (inactive). In addition, in [10], the max response was -7.04%.
